Assay outcomes (PubChem BioAssay)
An excerpt weighted towards active compounds, which were near 19% of everything screened.
Cycloheximide cs: counter-screen hit for Shiga toxin inhibitors, cycloheximide; max response, %; cell reporter, cycloheximide protein synthesis inhibition counterscreen; hit rate 12% among 300,000; in the data active means max response mostly above about 13%, no sharp cut-off; inactive means mostly below about 14%; further: read at 38.3 µM for the half of the compounds with a filed dose; 0% is about no effect
SARS PLpro yeast: blocks SARS-CoV papain-like protease in a yeast assay | Potency, µM (top dose mostly 32.9 µM), without a hit: at the highest dose activity, positive = growth rescue, usual class: activators | S. cerevisiae expressing SARS-CoV PLpro, growth rescue | AID 485353 | hit rate 0.19% among 330,000; calls by dose curve; further: potency means the concentration at half of the fitted maximal effect; 0% is about no effect; nearly all actives have a fitted effect of over 55% in size
Pf growth 48h: inhibits P. falciparum growth in the first generation, 48 h | Potency, µM (top dose mostly 28.7 µM), inactives show at the highest dose activity change, negative = inhibition, usual class: inhibitors | hit rate 5.9% among 310,000 | P. falciparum luciferase growth in erythrocytes, 48 h; further: potency means the concentration at half of the fitted maximal effect; on the % scale 0 is the no-effect control and ±100 the full control effect
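Luminescence readout; reporter = integrated firefly luciferase in P. falciparum. RBC culture at 2% hematocrit, 0.1% parasitemia final, 37 C/5% CO2; decreased signal taken as growth inhibition.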
Pf growth 96h: P. falciparum growth inhibition at 96 hour, primary screen for plastid delayed-death inhibitors; P. falciparum luciferase reporter growth, 96 h; AID 504834; Potency, µM (doses to about 28.7 µM), for the others: at the highest dose activity change, negative = inhibition, usual class: inhibitors; hit rate 6.9% among 320,000; further: potency means the concentration at half of the fitted maximal effect; on the % scale 0 is the no-effect control and ±100 the full control effect
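Compounds incubated with erythrocytes infected by luciferase-expressing P. falciparum (2% hematocrit, 0.05% parasitemia final) for 96 hours, 37 C in 5% CO2. Growth inhibition scored as decreased luciferase luminescence.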
AMA1 RON2 block: disrupts binding of P. falciparum AMA1 to RON2; AlphaScreen AMA1-biotinylated RON2 peptide binding; Potency, µM (doses to about 58.2 µM), for the others: at the top dose activity change, negative = inhibition, hits mostly inhibitors; hit rate 0.2% among 360,000;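 further: potency means the concentration at half of the fitted maximal effect; 0% = vehicle wells and -100% = peptide control; nearly all actives have a fitted effect of over 45% in size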
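AMA1 (3D7) with his tag at 25 nM final met compounds first, then biotinylated RON2 peptide at 25 nM; detection used donor plus acceptor beads, 10 µg/mL apiece, read by AlphaScreen after 30 min at room temperature.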
Shiga toxin inh: Shiga toxin inhibition; Vero cells, Shiga toxin protein synthesis inhibition reporter; inhibition, % at 38.7 µM; hit rate 9.2% among 290,000; in the data active means inhibition mostly above about 28%, no sharp cut-off; inactive means mostly below about 43%; further: 0% is about no effect
Active calls of the source: *; ? = inconclusive; . = not tested or not shown; + = active, no number; [ ] = another dose, or the depositor's remark. Unless noted, the call rests on the fitted dose curve; in most records, active means well fitted curve in the direction sought with a large enough effect; inconclusive means small, poorly fitted or top-dose-only effect, or another doubt; inactive means no such curve, though single readings can be large; an effect the other way counts as inactive or inconclusive.

SMILES	Cycloheximide cs	SARS PLpro yeast	Pf growth 48h	Pf growth 96h	AMA1 RON2 block	Shiga toxin inh
CCOC(=O)CSc1nc2ccccc2c(=O)n1C1CCCC1	-2	-9%	?	57%	5%	-13
CCOC(=O)c1c(NC(=O)CN(C)C2CCN(C)CC2)sc(C(=O)Nc2ccccc2)c1C	8	-13%	?	?	59%	10
Cc1cc(NC(=O)CC2(CC(=O)O)CCCC2)n(C)n1	-1	1%	?	6%	-5%	-6
O=C(CSc1nnc(NC(=O)c2cccc(Cl)c2)s1)NCC1CCCO1 (stereo unspecified)	5	-2%	22%	-6%	7%	-5
COc1cc(OC)c(OC)cc1/C=C1\CCC(C2CCCC2)C1=O (stereo unspecified)	-1	-6%	-8%	5%	?	-1
O=Cc1c(Cl)nc2ccccn2c1=O	1	1%	15%	-12%	0%	15
Cc1ccc(S(=O)(=O)N2CCC(=O)N(C(COCc3cccc(C(F)(F)F)c3)Cc3ccccc3)CC2)cc1 (stereo unspecified)	-2	-9%	?	6.6µM*	-7%	-13
O=[N+]([O-])c1cccc(C2Nc3ccccc3CO2)c1 (stereo unspecified)	.	.	.	.	-9%	.
Oc1ccc2ccccc2c1/C=N/n1cnnc1	-1	-32%	23%	0%	37%	11
COc1cc(C(=O)N2CCN(C(=O)c3cc(-c4ccccc4)n[nH]3)CC2)cc(OC)c1OC	8	0%	?	?	9%	-2
COc1ccc(C(=O)Nc2ccc3c(c2)OCCO3)c(OC)c1	.	.	.	.	-9%	.
N#CCC(=O)Nc1ccc(C(=O)N2CCN(S(=O)(=O)c3ccc4ccccc4c3)CC2)cc1	-1	0%	15µM*	?	-2%	-5
O=C(NC1CCCCCCC1O)c1ccccc1 (stereo unspecified)	.	.	.	.	-13%	.
CCc1cc(SC#N)cc(C)c1N	-4	0%	8.3µM*	3.3µM*	-1%	-14
O=C(NCCc1cccc(Cl)c1)c1cccnc1	57*	3%	79%	152%	-4%	142*
CCCCCC(=O)Nc1ccc(-c2csc(N)n2)cc1	57*	0%	?	3%	-12%	123*
O=[N+]([O-])c1ccccc1N/N=C/c1cc2ccccc2nc1Cl	38	-3%	91%	.	-14%	+
Cc1nc(-c2ccc(C(=O)N3CCOCC3)cc2)cs1	32*	1%	45%	14%	10%	48
COc1ccc(S(=O)(=O)NNc2nc(C)cc(C)n2)cc1Br	.	1%	2%	10%	45%	.
COC(=O)c1ccc(-c2ncc[nH]2)cc1	24*	-1%	14%	48%	18%	23
COCC(C)NC(=O)/C=C/c1ccc(OC)cc1 (stereo unspecified)	19*	0%	89%	-4%	9%	36
COc1ccc(CCC(=O)N2CCCSC2=Nc2ccc(C(C)=O)cc2)cc1	21*	16%	7%	?	-3%	-1
c1ccc(CCC2CCCCN2Cc2nc(C3CC3)no2)cc1 (stereo unspecified)	-1	1%	4%	?	1%	4
COc1ccc(-n2nnnc2C2(C)CCC(=O)N2Cc2ccccc2)cc1 (stereo unspecified)	.	.	.	.	1%	.
Cc1ccc(-c2nn(-c3ccccc3)cc2CO)o1	34*	3%	489%	44%	0%	85*
SMILES	Cycloheximide cs	SARS PLpro yeast	Pf growth 48h	Pf growth 96h	AMA1 RON2 block	Shiga toxin inh
COc1ccc(NC(=O)C(c2ccccn2)N(C(C)=O)c2ccc(C)cc2)cc1 (stereo unspecified)	16*	1%	30%	?	1%	60*
NC(=O)c1ccccc1N/C=C/C(=O)c1ccco1	30*	7%	107%	-11%	4%	69*
Cc1cc(NC(=O)CSc2cn(C)c3ccccc23)no1	-7	-10%	.	?	13%	-11
COc1ccc(/C=N/NC(=O)c2ccn[nH]2)cc1CSc1ccccn1	65*	-3%	83%	46%	73%	75*
CSc1ncccc1C(=O)Nc1ccc(S(=O)(=O)N2CCCC2)cc1	.	-1%	?	?	2%	.
Cc1ccc(NC(=O)c2ccc(S(=O)(=O)NCC3CCCO3)cc2)cc1 (stereo unspecified)	9	-4%	-18%	-23%	0%	31*
